Reference: PubChem BioAssay AID1063 (University of Pittsburgh Molecular Library Screening Center, 2008)
Screen size: about 200,000 compounds; about 18,000 (9%) were called active. Only a selection was taken, and actives are over-represented in it overall. Unmarked numbers belong to inactive results. Rule as the data show it: active = inhibition above about 50%; inactive = the rest.

Assay: Leishmania major promastigote growth inhibition, primary screen (AID 1063);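 also: promastigotes grown with compound for 44 hours at 28 °C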
Settings: Leishmania major promastigotes, resazurin fluorescence viability; at 10 µM; hits give high values

In order of rising inhibition:
1. O=C(O)CCC(=O)N(Cc1ccco1)c1nc(-c2ccccc2)cs1  -11.4%
2. CC(C)CCNC(=O)Cn1c(=O)oc2cc(S(=O)(=O)N3CC(C)CC(C)C3)ccc21 (centres undefined)  -10.9%
3. COc1ccc(/C=C2/SC(=O)N(CCCCCC(=O)Nc3ccccc3C(=O)O)C2=S)cc1  -8.92%
4. CCN(Cc1ccccc1)S(=O)(=O)c1cc(C(=O)O)ccc1OC  -8.56%
5. O=S(=O)(c1ccc2c(c1)OCCO2)N1CCc2ccccc21  -6.88%
6. CC(C)(C)C(=O)NCCCNc1ccc([N+](=O)[O-])cc1  -6.51%
7. COc1ccc(C(=O)Nc2ccc(N3CCC(C)CC3)cc2)cc1Br  -6.43%
8. CCOC(=O)Cn1c(=O)oc2cc(S(=O)(=O)NCC3CCCO3)ccc21 (centres undefined)  -5.87%
9. CSCCC(NC(=O)c1ccc(=O)n(C)n1)c1nc2ccccc2[nH]1 (centres undefined)  -5.06%
10. COc1ccc(CC(=O)N[C@@H](CCSC)c2nc3ccccc3[nH]2)cc1  -4.82%
11. CN(CC(=O)Nc1ccccc1F)CC(=O)Nc1ccccc1Br  -4.41%
12. Cc1cccc(C)c1OCC(=O)NC(Cc1c[nH]c2ccccc12)C(=O)O (centres undefined)  -3.57%
13. CCCCC(C(=O)OCC(=O)c1ccc(OC)cc1)N1C(=O)c2ccccc2C1=O (centres undefined)  -3.44%
14. COc1ccc(N2CCN(c3ccc([N+](=O)[O-])nc3)CC2)cc1  -3.36%
15. O=S(=O)(Nc1cc(S(=O)(=O)N2CCOCC2)ccc1N1CCCC1)c1cccs1  -3.24%
16. CCn1c2ccccc2c2cc(NC(=O)COC(=O)c3ccccc3Br)ccc21  -2.86%
17. COc1ccc(OCCCON2C(=O)c3ccccc3C2=O)cc1  -2.83%
18. Cc1ccc(NC(=O)CSc2nnc(COc3ccccc3C)o2)cc1  -2.82%
19. COc1ccc(/C=C/C(=O)OCC(=O)Nc2cccc(Oc3ccccc3)c2)c(OC)c1  -2.55%
20. CN(Cc1ccccn1)Cc1nc(-c2ccc(Cl)cc2)no1  -2.18%
21. CCN(C(=O)COC(=O)/C=C/c1nc2ccccc2s1)C1CCS(=O)(=O)C1 (centres undefined)  -2.12%
22. CCOc1cc(/C=N/NC(=O)c2ccc(CSc3nncn3C)cc2)ccc1OCC(=O)N1CCOCC1  -1.61%
23. COCC(C)NCc1cc(Br)ccc1OC (centres undefined)  -1.49%
24. Cc1ccc(OCC(O)CN2CCN(CC(O)COc3ccc(C)cc3Cl)CC2)c(Cl)c1 (centres undefined)  -0.86%
25. C/C=C/c1ccc(OCC(O)CN2CCCCCCC2)c(OC)c1 (centres undefined)  -0.01%
26. O=C(Nc1cc(-c2nn(CC(=O)N3CCCCC3)c(=O)c3ccccc23)ccc1N1CCOCC1)c1ccc(Cl)cc1  0.47%
27. Cc1cc(C)c2nc(SCC(=O)N(C)C3CCS(=O)(=O)C3)cc(C)c2c1 (centres undefined)  0.72%
28. Cc1cccc(C2=N/C(=C/c3cccs3)C(=O)O2)c1  1.4%
29. CCOc1cc(/C=C2/C(=N)N3OC(C)=CC3=NC2=O)ccc1OC  2.63%
30. Cc1ccc(-c2csc(NC(=O)c3cccs3)n2)cc1  3.66%
31. Cc1ccc(NC(=O)CN2CCCCC2)c2c1CC(C)(C)O2  3.82%
32. Cn1c(=O)n(C)c2cc(NS(=O)(=O)c3ccc(F)cc3)ccc21  4.59%
33. Cc1cnc(C(=O)OCC(=O)N2CCc3ccccc32)cn1  5.21%
34. COc1ccccc1C(c1nnnn1CC1CCCO1)N1CCN(c2ccccc2)CC1 (centres undefined)  6.1%
35. Cn1nnnc1NCc1ccc(Cl)c(Cl)c1  6.1%
36. O=S(=O)(Nc1ccc2cn[nH]c2c1)c1ccccc1  6.15%
37. O=C(CCNC(=O)c1ccc([N+](=O)[O-])cc1)Nc1ccccc1N1CCOCC1  7.58%
38. Cc1ccc2nc(C)cc(N/N=C/c3ccc(F)cc3)c2c1  7.72%
39. O=C(COC(=O)c1cc(S(=O)(=O)N2CCCCC2)ccc1Cl)NCc1ccco1  7.75%
40. COc1ccc(-c2nn(C)c(=O)c3ccccc23)cc1NC(=O)COc1ccccc1  8.76%
41. CCN(CC)S(=O)(=O)c1ccc(N(C)Cc2cccc(OC)c2OC)nc1  8.96%
42. CC(C)CN1CCNC(=O)C1CC(=O)N(C)CC1CCOCC1 (centres undefined)  9.06%
43. COc1ccc(-c2cn3cccnc3n2)cc1  10.2%
44. NS(=O)(=O)c1ccc(NC(=S)Nc2ccc(Br)c(Cl)c2)cc1  10.7%
45. Cc1cccc(N2CCN(C(c3ccc(N(C)C)cc3)c3nnnn3C(C)(C)C)CC2)c1C (centres undefined)  11.3%
46. CCOCCCNCc1cc(Br)ccc1OCC  13.3%
47. Cc1ccc2c(c1)C1CN(C)CCC1N2C(=S)Nc1ccc(OC(F)F)cc1 (centres undefined)  34.5%

With CCn1c2ccccc2c2cc(NC(=O)COC(=O)c3cc(S(=O)(=O)N4CCCCC4)ccc3Cl)ccc21 the inhibition was 73.8% (active).
In the case of CSCCC(NC(=O)c1cc([N+](=O)[O-])cc([N+](=O)[O-])c1)c1nc2ccccc2[nH]1 (centres undefined), the inhibition is reported as 96.8% (active).
With Cc1ccc(CN(N=Nc2nonc2N)c2nonc2N)c(C)c1 the inhibition was 88.8% (active).
With CCC(C)NCCOCCOc1ccc(Br)cc1C (centres undefined) the inhibition was 99% (active).
For Cc1cccc(N2CCN(C(c3ccccc3)c3nnnn3CC3CCCO3)CC2)c1C (centres undefined), the inhibition was 75.9% (active).
With Cn1nc(-c2ccc(N3CCOCC3)c(NC(=O)c3ccccc3)c2)c2ccccc2c1=O the inhibition was 77% (active).
For CC1(C)CC(=O)c2c(n(S(=O)(=O)c3ccccc3)c3ccc(NS(=O)(=O)c4ccccc4)cc23)C1, the inhibition was 98.6% (active).
For C=CCc1ccc(OCC(O)CN2CCN(Cc3ccccc3)CC2)c(OC)c1 (centres undefined), the inhibition was 87.8% (active).
In the case of CCOC(=O)Cn1c(=O)oc2cc(S(=O)(=O)N(C)Cc3ccco3)ccc21, the inhibition is reported as 98.7% (active).
For CCOC(=O)C1=C(c2ccc(OC)cc2)C(=O)c2ccccc2C1=O, the inhibition was 101% (active).
For Cc1ccc(-c2csc(N(Cc3ccco3)C(=O)c3cccs3)n2)cc1, the inhibition was 100% (active).
In the case of O=C(COC(=O)/C=C/c1nc2ccccc2s1)Nc1ccccc1Oc1ccccc1, the inhibition is reported as 51.7% (active).
